The entries come from a sample that favours hits as a whole.
Giardia FBPA inh-1: inhibitors of Giardia lamblia fructose-1,6-bisphosphate aldolase | purified Giardia FBPA | AID 2451 | Potency, µM (doses to about 59.6 µM), for the others: top-dose activity, negative = inhibition, most hits filed as inhibitors | A8B2U2 | hit rate 0.71% among 290,000; further: potency means the concentration at half of the fitted maximal effect; on the % scale 0 is the no-effect control and ±100 the full control effect; nearly all actives have a fitted effect of over 55% in size
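Giardia FBPA (40 nM reagent) was preincubated 10 min at RT with compound (up to 57.5 uM final), then substrate plus GAPDH/TPI/NAD/arsenate coupling system with diaphorase/resazurin was added; resorufin fluorescence (525/598 nm) was read after 20 min.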
RE007 growth inh: less growth of the S. pombe RE007 Vpr strain; S. pombe RE007 Vpr strain, BacTiter-Glo ATP luminescence, 24 h; Potency, µM (doses to about 92.2 µM), for inactives: at the highest dose activity change, negative = less growth, most hits filed as inhibitors; hit rate 0.21% among 360,000; AID 651644; active means well fitted falling curve with a large enough effect; inconclusive means small, poorly fitted or top-dose-only effect; inactive means no such curve, though single readings can be large or run the other way; further: potency means the concentration at half of the fitted maximal effect; on the % scale 0 is the no-effect control and ±100 the full control effect; nearly all actives have a fitted effect of over 50% in size
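Fission yeast RE007 carrying one integrated HIV-1 vpr copy, seeded at OD 0.01 in PMG+AL medium with 23 nL pinned compound. Grown 24 h at 30 degrees; viability read by BacTiter-Glo luminescence after 5 min.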
Tb PYK inh: blocks Trypanosoma brucei pyruvate kinase. Q57TT1. AID 624173. Potency, µM (doses to about 76.8 µM), inactives show top-dose activity, negative = inhibition, actives largely listed as inhibitors. TbPYK enzyme, Kinase-Glo Plus ATP luminescence, 45 min. hit rate 0.12% among 410,000; further: potency means the concentration at half of the fitted maximal effect; on the % scale 0 is the no-effect control and ±100 the full control effect; nearly all actives have a fitted effect of over 50% in size
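TbPYK + substrate in 50 mM TEA pH 7.2, 100 mM KCl, 10 mM MgCl2, 0.05% BSA, 0.01% Tween-20; cpd pinned; ADP 130 uM final; 45 min RT; Kinase-Glo Plus 10 min; luminescence endpoint.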
CHX counter: affects cycloheximide protein synthesis inhibition readout, counter-screen; cell reporter, cycloheximide protein synthesis inhibition counterscreen; max response, %; hit rate 12% among 300,000; AID 2314; in the data active means max response mostly above about 13%, no sharp cut-off; inactive means mostly below about 14%; further: read at 38.3 µM for the half of the compounds with a filed dose; 0% is about no effect
LmPK inhibitor: LmPK (Leishmania mexicana) enzyme inhibition. Q27686. Potency, µM (top dose mostly 57.5 µM), without a hit: at the top dose activity change, negative = inhibition, most hits filed as inhibitors. purified LmPK, Kinase-Glo ATP luminescence, 1 h. hit rate 0.37% among 290,000; further: potency means the concentration at half of the fitted maximal effect; on the % scale 0 is the no-effect control and ±100 the full control effect
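qHTS format; LmPK 0.1 nM; substrates PEP 0.5 mM and ADP 0.1 mM. One-hour room-temperature incubation, then coupled luciferase luminescence; 0.5 nM enzyme wells mark activation.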
Shiga toxin inh: inhibitors of Shiga toxin in Vero cells; Vero cells, Shiga toxin protein synthesis inhibition reporter; inhibition, % at 38.7 µM; hit rate 9.2% among 290,000; AID 2315; in the data active means inhibition mostly above about 28%, no sharp cut-off; inactive means mostly below about 43%; further: 0% is about no effect
Giardia growth: inhibitors of Giardia lamblia growth; shares compounds with Giardia FBPA inh-1; Giardia lamblia trophozoite growth inhibition; Potency, µM (highest dose often 57.5 µM), for the others: top-dose activity change, negative = inhibition, usual class: inhibitors; hit rate 5% among 1,500;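 further: potency means the concentration at half of the fitted maximal effect; trophozoites exposed to compound for 48 h at 37 °C; on the % scale 0 is the no-effect control and ±100 the full control effect; nearly all actives have a fitted effect of over 70% in size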
Mammal cell tox: counter-screen for Giardia aldolase inhibitors: mammalian cell toxicity; shares compounds with Giardia FBPA inh-1; mammalian cell viability counter-screen, qHTS; Potency, µM (doses to about 57.5 µM), for the others: at the top dose viability change, negative = toxicity, actives largely listed as inhibitors; hit rate 4% among 1,500;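 further: Chinese hamster ovary cells used as mammalian cytotoxicity surrogate; viability measured as cellular ATP by luminescence; potency means the concentration at half of the fitted maximal effect; compound exposure lasted 48 h before reading; on the % scale 0 is the no-effect control and ±100 the full control effect; nearly all actives have a fitted effect of over 60% in size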
Giardia FBPA inh-2: confirmation of Giardia fructose-bisphosphate aldolase inhibitors | purified Giardia aldolase enzyme activity, qHTS | shares compounds with Giardia FBPA inh-1 | hit rate 5% among 1,500 | Potency, µM (doses to about 57.5 µM), for inactives: at the highest dose activity change, negative = inhibition, hits mostly inhibitors; further: potency means the concentration at half of the fitted maximal effect; on the % scale 0 is the no-effect control and ±100 the full control effect; nearly all actives have a fitted effect of over 45% in size
Rabbit aldolase: rabbit FBP aldolase inhibition by Giardia aldolase hits; shares compounds with Giardia FBPA inh-1; Rabbit muscle FBPA enzyme inhibition, selectivity counter-screen; Potency, µM (titrated, usually from 57.5 µM), without a hit: at the highest dose activity, negative = inhibition, hits mostly inhibitors; hit rate 4% among 1,500; AID 2794; further: potency means the concentration at half of the fitted maximal effect; on the % scale 0 is the no-effect control and ±100 the full control effect; nearly all actives have a fitted effect of over 60% in size
Target sequence (P00883 whole entry, looked up): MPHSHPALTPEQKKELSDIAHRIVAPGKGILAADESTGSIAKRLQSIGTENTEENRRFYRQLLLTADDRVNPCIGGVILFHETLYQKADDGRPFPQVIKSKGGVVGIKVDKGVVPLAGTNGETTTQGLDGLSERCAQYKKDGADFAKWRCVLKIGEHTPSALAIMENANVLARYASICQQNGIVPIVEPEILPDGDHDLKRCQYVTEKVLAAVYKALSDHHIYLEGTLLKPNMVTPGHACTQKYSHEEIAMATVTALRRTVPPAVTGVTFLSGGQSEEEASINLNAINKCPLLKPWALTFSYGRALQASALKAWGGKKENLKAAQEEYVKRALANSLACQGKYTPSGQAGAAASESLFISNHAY
GAPDH counter: counter-screen for Giardia aldolase inhibitors: GAPDH coupling enzyme. shares compounds with Giardia FBPA inh-1. GAPDH coupling enzyme counterscreen, biochemical, qHTS. Potency, µM (top dose mostly 57.5 µM), without a hit: top-dose activity change, negative = inhibition, most hits filed as inhibitors. hit rate 6% among 1,500. AID 2795; further: potency means the concentration at half of the fitted maximal effect; on the % scale 0 is the no-effect control and ±100 the full control effect; nearly all actives have a fitted effect of over 55% in size
* marks the source's active call; other numbers are inactive results; ? = inconclusive; nt = not tested or not shown; [ ] = another dose, or the depositor's remark. Unless noted, the call rests on the fitted dose curve; in most records, active means well fitted curve in the direction sought with a large enough effect; inconclusive means small, poorly fitted or top-dose-only effect, or another doubt; inactive means no such curve, though single readings can be large; an effect the other way counts as inactive or inconclusive.

SMILES	Giardia FBPA inh-1	RE007 growth inh	Tb PYK inh	CHX counter	LmPK inhibitor	Shiga toxin inh	Giardia growth	Mammal cell tox	Giardia FBPA inh-2	Rabbit aldolase	GAPDH counter
CCCCn1c(N)c(N(CCOC)C(=O)CC(NC(=O)c2ccccc2Cl)c2ccccc2)c(=O)[nH]c1=O (configuration not stated)	nt	9%	-5%	nt	nt	nt	nt	nt	nt	nt	nt
CNC(=S)NNS(=O)(=O)c1ccc(OC)cc1OC	20µM*	7%	-21%	7	8%	-9	22%	-4%	2%	6%	7%
CN(C)S(=O)(=O)c1cccc(NC(=O)CCCSc2ccccc2)c1	-12%	3%	0%	2	9%	35	nt	nt	nt	nt	nt
CCn1cc(C(=O)NC(C)c2ccccc2)c(=O)c2cc(S(=O)(=O)N3CCc4ccccc4C3)ccc21 (configuration not stated)	nt	nt	4%	nt	nt	nt	nt	nt	nt	nt	nt
CCN(CC(=O)Nc1cccc(OC)c1)CC(=O)Nc1ccc(C)cc1Cl	16µM*	20%	4%	-1	-3%	8	17%[10.4 µM]	-4%	0%	-1%	7%
COc1cccc(N2CCN(Cc3ccco3)CC2)c1	25µM*	-21%	23%	6	-5%	12	?	-11%	-5%	3%	9%
COc1ccc(N(C(=O)c2ccc(C(C)(C)C)cc2)S(=O)(=O)c2ccc(Cl)cc2)cc1	nt	nt	-7%	nt	nt	nt	nt	nt	nt	nt	nt
CCC(=O)Nc1ccc(NC(=S)NC(=O)/C=C/c2ccccc2)cc1	2%	-1%	-5%	5	2%	-7	nt	nt	nt	nt	nt
CCN(CC(=O)Nc1ccc(NC(C)=O)cc1)CC(=O)Nc1ccc(Cl)c(Cl)c1	7.9µM*	-15%	-15%	-3	-17%	2	-6%[10.4 µM]	-6%	7%	5%	5%
COc1nc(N/N=C/c2ccc(-c3ccccc3[N+](=O)[O-])o2)nc(N2CCOCC2)n1	4.5µM*	nt	-14%	70*	-2%	110*	-33%[38.3 µM]	-7%	?	?	40µM*
CC(NC(=O)C(=O)NCCC1=CCCCC1)c1ccccc1 (configuration not stated)	5%	3%	-5%	2	0%	-9	nt	nt	nt	nt	nt
CCN(CC)c1ccc(C(=O)NNC(=O)CNC(=O)c2cccs2)cc1	nt	0%	6%	nt	nt	nt	nt	nt	nt	nt	nt
c1ccc(-c2cccc(-c3ccccn3)n2)nc1	7.9µM*	?	0%	31*	-3%	91*	?	1.3µM*	20%	7%	1%
COc1cc(OC)cc(C(=O)N2CCN(Cc3ccccc3[N+](=O)[O-])CC2)c1	18µM*	21%	10%	0	-1%	18	-1%[10.4 µM]	1%	7%	17%	6%
OC(COC(c1ccc(F)cc1)c1ccc(F)cc1)CN1CCCC(C(F)(F)F)C1 (configuration not stated)	14µM*	-7%	38%	0	1%	-4	?	-3%	2%	4%	-5%
O=[N+]([O-])c1ccccc1S(=O)(=O)N1CCN(Cc2ccsc2)CC1	20µM*	-19%	-9%	4	-1%	42	-17%	0%	-4%	-1%	3%
O=C1NC(=Nc2ccccc2)S/C1=C/c1cccnc1	-2%	-5%	-6%	15	16%	23	nt	nt	nt	nt	nt
